# Measured values published in PubChem BioAssay (NCATS).
# Records with an inconclusive call do not appear. Values without a mark were called inactive. Calls of active or inactive are those of the source. Calls follow the shape of the dose curve; as a rule, active = well fitted inhibition curve with a large enough effect; inconclusive = small, poorly fitted or top-dose-only effect; inactive = flat fitted curve, though single readings scatter.
# Key:
# CRL-7250 = normal cell line; test: Cytotoxic Profiling of Annotated Libraries Using Quantitative High-Throughput Screening (AID 1296008); conditions: Five cell lines viability, CellTiter-Glo ATP luminescence, 48-72 h; max response: hits give low values; as to max response: % is scaled to controls: 0 for no effect and ±100 for the full control effect
# Summary of the method: (§1)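 Compounds were pin-transferred onto cells and incubated 48 or 72 hr at 37 degree Celsius, 95% humidity. CellTiter-Glo was added, plates sat 10 min at room temperature, then ATP-coupled luminescence was imaged as the viability read-out.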
# HaCat [1] = test: as above; conditions: Five cell lines viability, CellTiter-Glo ATP luminescence, 48-72 h; max response: hits give low values
# Summary of the method: as §1
# NIH3T3 = test: as above; conditions: Five cell lines viability, CellTiter-Glo ATP luminescence, 48-72 h; max response: hits give low values
# Summary of the method: as §1
# HACAT [2] = test: qHTS assay to identify novel small-molecules to repurpose for Merkel cell carcinoma treatment (AID 1296009); conditions: MCC and control cell lines, CellTiter-Glo viability, 72 h; at 44.8 µM (top of the series) unless noted
# Summary of the method: (§2)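 Luminescence from CellTiter-Glo, read 10 min after addition at room temperature, reported viability following a 72 hr, 37 degree celsius treatment with NPC or MIPE compounds in titration; values normalized to plate controls.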
# KB-3-1 = test: Cytotoxic Profiling of Annotated Libraries Using Quantitative High-Throughput Screening (AID 1296008); conditions: Five cell lines viability, CellTiter-Glo ATP luminescence, 48-72 h; max response: hits give low values; as to max response: % is scaled to controls: 0 for no effect and ±100 for the full control effect
# Summary of the method: as §1
# HEK293 = test: as above; conditions: Five cell lines viability, CellTiter-Glo ATP luminescence, 48-72 h; max response: hits give low values
# Summary of the method: as §1
# HEK293T = test: qHTS assay to identify novel small-molecules to repurpose for Merkel cell carcinoma treatment (AID 1296009); conditions: MCC and control cell lines, CellTiter-Glo viability, 72 h
# Summary of the method: as §2
# Also: nearly all actives have a fitted effect of over 60% in size.
# Potency is read from the fitted curve at half-maximal effect.
smiles,measurement,setting,value
CCCCCCCOc1cc2c(cc1/C(C)=C/c1ccc(C(=O)O)cc1)C(C)(C)CCS2(=O)=O,outcome,CRL-7250,inactive
same,outcome,HaCat [1],inactive
same,outcome,NIH3T3,inactive
same,outcome,HACAT [2],inactive
COc1ccc(S(=O)(=O)N2CCC[C@H]2C(=O)Nc2cc(C)cc(C)c2)cc1,max response,CRL-7250,2.15%
same,outcome,KB-3-1,inactive
same,max response,NIH3T3,0.512%
CC(C)C[C@@H](C(=O)N[C@@H](Cc1ccc(OCc2ccccc2)cc1)C(=O)NC(C)(C)C)N(C)Cc1ccc(C(C)(C)C)cc1,max response,CRL-7250,-7.62%
same,outcome,HaCat [1],inactive
same,max response,NIH3T3,-5.54%
same,outcome,HACAT [2],inactive
C/C=C(\C)C(=O)O[C@H]1C=C(CO)C(=O)[C@H](OC(C)=O)[C@H]1C(C)C,Potency,HEK293,8.05 µM (active)
Fc1ccc(N2CCCCC2)c(NC(=S)c2ccncc2)c1,max response,CRL-7250,3.95%
same,max response,KB-3-1,-9.62%
same,max response,NIH3T3,-6.72%
C=C(C)C1CC(O)C(C)C12CC(O)C1(C)OC1C2O (configuration not stated),Potency,CRL-7250,2.59 µM (active)
same,Potency,KB-3-1,3.66 µM (active)
same,max response,NIH3T3,-26.2%
CO[C@@H]1CC(OC2CCC3(C)C(CCC45CCC(C6=CC(=O)OC6)C(C)(CCC43)C5=O)C2)O[C@H](C)[C@@H]1O[C@@H]1O[C@H](CO[C@@H]2O[C@H](CO)[C@@H](O)[C@H](O)[C@H]2O)[C@@H](O)[C@H](O)[C@H]1O (some centres not stated),Potency,CRL-7250,2.46 µM (active)
same,Potency,KB-3-1,3.48 µM (active)
same,max response,NIH3T3,-1.96%
CCn1c(=O)c(-c2ccc(Cl)cc2Cl)cc2cnc(Nc3ccc(N4CCNCC4)c(F)c3)nc21,Potency,CRL-7250,1.16 µM (active)
same,Potency,NIH3T3,1.03 µM (active)
CCOc1cn(-c2ccc(F)cc2C)nc1C(=O)Nc1ccc(Oc2ccnc3cc(OC)c(OC)cc23)c(F)c1,max response,CRL-7250,-25.1%
same,max response,KB-3-1,5.26%
same,Potency,NIH3T3,5.8 µM (active)
Clc1cccc(COc2cncc(N3CCNCC3)n2)c1,outcome,CRL-7250,inactive
same,max response,KB-3-1,-0.792%
same,max response,NIH3T3,-5.94%
NC(=O)N1CCC(CC(=O)N2CCC(C3c4ncc(Br)cc4CCc4cc(Cl)cc(Br)c43)CC2)CC1 (configuration not stated),max response,CRL-7250,-10.9%
same,max response,NIH3T3,2.37%
C=C1CC(=O)C2OC2(C)CC2OC(=O)C(=C)C2C(O)C1OC(=O)/C(C)=C\C (configuration not stated),Potency,HEK293,6.4 µM (active)
CC1=CC2/C=C(\C)CCC3OC(C)(C)OC3CCC(=O)C23C(=O)NC(CC(C)C)C3C1C (configuration not stated),max response,CRL-7250,4.29%
same,max response,KB-3-1,3.72%
same,max response,NIH3T3,-3.16%
C=C(C(=O)OC[C@H]1O[C@@H](OC(=O)/C=C/c2ccccc2)[C@H](O)[C@@H](O)[C@@H]1O)C(O)CO (some centres not stated),max response,CRL-7250,-9.26%
same,max response,NIH3T3,1.83%
CCN(c1cc(-c2ccc(CN3CCOCC3)cc2)cc(C(=O)NCc2c(C)cc(C)[nH]c2=O)c1C)C1CCOCC1,max response,CRL-7250,-21.9%
same,max response,KB-3-1,-1.86%
same,max response,NIH3T3,-11.7%
CC1(NC(=O)c2ccc(C#Cc3cccc(F)c3)cn2)COC1,max response,CRL-7250,4.8%
same,max response,KB-3-1,-5.29%
same,max response,NIH3T3,-3.45%
CN(CC1COCCO1)S(=O)(=O)Nc1ccc2ccc3ncc(-c4cnn(C)c4)cc3c(=O)c2c1 (configuration not stated),Potency,CRL-7250,5.8 µM (active)
same,Potency,NIH3T3,3.26 µM (active)
same,Potency,HEK293T,6.51 µM (active)
COc1ccccc1C(=O)Nc1cc2c(cc1N1CCCC1)n(C)c(=O)n2C,max response,CRL-7250,-29%
same,max response,NIH3T3,-10.9%
Cc1ccc(NC(=O)C(C)C)cc1C1CCN(Cc2ccc(Oc3ccc(F)c(F)c3)cc2)CC1,Potency,HEK293,13 µM (active)
Nc1cccc(CNC(=O)c2ccc(Oc3ccc(OCc4cccc(F)c4)cc3)nc2)c1,Potency,HEK293,11.6 µM (active)
Cc1cc(F)ccc1[C@H]1C[C@@H](N2CCN3C(=O)CC[C@H]3C2)CCN1C(=O)N(C)[C@H](C)c1cc(C(F)(F)F)cc(C(F)(F)F)c1,max response,CRL-7250,2.7%
same,outcome,NIH3T3,inactive
